Laboratory results as given in the antibiotic and cytotoxicity screens of Wong et al. (2023).
Among all 39,000 compounds or so, about 1,500 (3.8%) were called active. For the sample, actives were picked, then their nearest neighbours and some compounds at random.

Tested on: HSkMC (human skeletal muscle cells)
Experiment: cytotoxicity call (relative viability < 0.9)
Conditions: 10 µM

Row | Compound | cytotoxicity call
1 | Cc1noc(C)c1NC(=O)N(C)C[C@H]1Oc2c(NC(=O)NC(C)C)cccc2C(=O)N([C@@H](C)CO)C[C@@H]1C | inactive
2 | C[C@@H]1CCCCO[C@H](CN(C)S(=O)(=O)c2cccs2)[C@@H](C)CN([C@H](C)CO)C(=O)c2cc(NC(=O)C3CCCCC3)ccc2O1 | inactive
3 | C[C@@H]1CN([C@@H](C)CO)C(=O)c2cc(NC(=O)Nc3ccc(F)cc3)ccc2O[C@@H](C)CCCCO[C@@H]1CN(C)Cc1ccc2c(c1)OCO2 | inactive
4 | CN1CCN(C(=O)C[C@H]2CC[C@@H]3[C@H](COC[C@@H](O)CN3S(=O)(=O)c3cccc(F)c3)O2)CC1 | inactive
5 | C[C@@H]1CN([C@@H](C)CO)C(=O)c2ccccc2-c2ccccc2CO[C@H]1CN(C)S(=O)(=O)c1ccc(C(F)(F)F)cc1 | inactive
6 | COc1ccc(CN(C)C[C@H]2OCCCC[C@@H](C)Oc3ccc(NC(=O)Nc4ccccc4)cc3C(=O)N([C@H](C)CO)C[C@H]2C)cc1 | active
7 | O=C1O[C@@H](c2ccccc2)[C@@H](c2ccccc2)N2[C@@H](c3ccc(O)cc3)[C@]3(C(=O)Nc4ccccc43)[C@@H](C(=O)N3CCCCCCC3)[C@H]12 | inactive
8 | COc1ccc2c3c([nH]c2c1)[C@H](CO)N(Cc1ccc(cc1)Cl)C[C@]13CCN(CCc2ccccc2)CC1 | inactive
9 | COc1ccc(S(=O)(=O)Nc2ccc3c(c2)C(=O)N([C@@H](C)CO)C[C@@H](C)[C@@H](CN(C)Cc2ccc(C(F)(F)F)cc2)OCCCC[C@@H](C)O3)cc1 | inactive
10 | COc1ccccc1NC(=O)N(C)C[C@H]1Oc2ncc(C#CCN(C)C)cc2C(=O)N([C@@H](C)CO)C[C@H]1C | inactive
11 | COc1ccc2occ(C(C)=O)c2c1 | inactive
12 | C[C@@H]1CN([C@@H](C)CO)C(=O)Cc2cc(NS(=O)(=O)c3cccs3)ccc2O[C@@H]1CN(C)Cc1ccc(Cl)c(Cl)c1 | inactive
13 | C[C@@H]1CCCCO[C@@H](CN(C)CC2CC2)[C@H](C)CN([C@H](C)CO)C(=O)c2cc(NC(=O)Nc3cccc4ccccc34)ccc2O1 | inactive
14 | C[C@H]1CN([C@@H](C)CO)C(=O)c2cc(NC(=O)Nc3ccccc3)ccc2O[C@H]1CN(C)Cc1ccc(Cl)c(Cl)c1 | active
15 | C[C@@H]1CN([C@@H](C)CO)C(=O)c2cc(NC(=O)NC3CCCCC3)ccc2O[C@@H](C)CCCCO[C@H]1CN(C)CC1CCCCC1 | inactive
16 | COc1cccc(OCc2ccc(Cn3nc(NC(=O)NCc4ccc(F)cc4)c4ccccc43)cc2)c1 | inactive
17 | C[C@@H]1CN([C@@H](C)CO)C(=O)c2cc(NC(=O)Nc3cccc4ccccc34)ccc2O[C@H]1CN(C)Cc1ccc(-c2ccccc2)cc1 | inactive
18 | C[C@H]1CN([C@@H](C)CO)C(=O)c2cccc(NC(=O)Nc3ccc4c(c3)OCO4)c2O[C@@H]1CN(C)C(=O)Nc1ccc(C(F)(F)F)cc1 | inactive
19 | COCC(=O)Nc1ccc2c(c1)C(=O)N(C)[C@H]1CC[C@@H](CC(=O)NCc3ccccc3Cl)O[C@@H]1CO2 | inactive
20 | C[C@@H]1CCCCO[C@@H](CN(C)S(=O)(=O)c2cn(C)cn2)[C@@H](C)CN([C@@H](C)CO)C(=O)c2cc(NC(=O)Nc3ccc(C(F)(F)F)cc3)ccc2O1 | inactive

Row | Compound | cytotoxicity call
21 | C[C@H]1CN([C@@H](C)CO)C(=O)c2cccc(NC(=O)Nc3cccc4ccccc34)c2O[C@@H]1CN(C)C(=O)Nc1ccc(C(F)(F)F)cc1 | active
22 | COc1ccc(NC(=O)Nc2ccc3c(c2)C(=O)N([C@@H](C)CO)C[C@@H](C)[C@@H](CN(C)C(=O)NC2CCCCC2)OCCCC[C@H](C)O3)cc1 | inactive
23 | C[C@H](CO)N1C[C@H](C)[C@H](CN(C)C(=O)Cc2cccnc2)Oc2ncc(C#Cc3ccccc3F)cc2C1=O | inactive
24 | O=C(O)C[C@@H](O)C(=O)O | inactive
25 | C[C@@H]1CN([C@H](C)CO)C(=O)Cc2cc(NC(=O)Cc3cn(C)c4ccccc34)ccc2O[C@@H]1CN(C)Cc1ccc(-c2ccccc2)cc1 | inactive
26 | CN1CCC(=C2c3ccccc3Sc3ccccc32)CC1.O=C(O)C=CC(=O)O | inactive
27 | C[C@@H]1CN([C@@H](C)CO)S(=O)(=O)c2ccc(-c3cccnc3)cc2O[C@@H]1CN(C)C(=O)NC1CCCC1 | inactive
28 | C[C@@H]1CN([C@H](C)CO)C(=O)c2cc(NC(=O)Nc3ccc(C(F)(F)F)cc3)ccc2O[C@@H](C)CCCCO[C@H]1CN(C)S(=O)(=O)c1ccc(F)cc1 | inactive
29 | OC[C@@H]1CC[C@@H]2O[C@H](CCc3ccc(C#CCc4ccccc4)cc3)[C@H](n3cc(-c4ccccc4)nn3)C[C@@H]2O1 | inactive
30 | C[C@H]1CN([C@@H](C)CO)C(=O)c2cccc(NS(=O)(=O)c3ccc(Cl)cc3)c2O[C@@H]1CN(C)C(=O)Nc1ccc(C(F)(F)F)cc1 | inactive
31 | C[C@H]1CN([C@@H](C)CO)C(=O)Cc2cc(NC(=O)Nc3ccc(F)cc3)ccc2O[C@H]1CN(C)Cc1ccc(Cl)c(Cl)c1 | active
32 | Cc1noc(C)c1NC(=O)N(C)C[C@H]1Oc2ccc(NS(=O)(=O)c3c(C)noc3C)cc2C(=O)N([C@@H](C)CO)C[C@@H]1C | inactive
33 | C[C@@H]1CN([C@@H](C)CO)C(=O)Cc2cc(NC(=O)CCCCCC(=O)Nc3ccccc3N)ccc2O[C@@H]1CN(C)Cc1ccc(C(F)(F)F)cc1 | active
34 | CC1(C)C=Cc2c(nc3ccccc3c2NCc2ccccc2)C1 | inactive
35 | COc1ccc2c3c([nH]c2c1)[C@H](CO)N(C[C@]13CN(C)C1)C(=O)CN1CCOCC1 | inactive
36 | C[C@@H]1CN([C@H](C)CO)C(=O)Cc2cc(NC(=O)Nc3ccc4c(c3)OCO4)ccc2O[C@@H]1CN(C)Cc1ccc(-c2ccccc2)cc1 | active
37 | Oc1c(Cl)cc(Cl)c(Cl)c1Cc1c(O)c(Cl)cc(Cl)c1Cl | active
38 | C[C@H]1CCCCO[C@H](CN(C)S(=O)(=O)c2cccs2)[C@@H](C)CN([C@@H](C)CO)C(=O)c2cc(NC(=O)Nc3cccc4ccccc34)ccc2O1 | inactive
39 | C[C@@H]1CN([C@@H](C)CO)C(=O)c2cc(NC(=O)Nc3ccc(C(F)(F)F)cc3)ccc2O[C@@H](C)CCCCO[C@H]1CN(C)C(=O)Nc1cccc2ccccc12 | inactive
40 | C[C@H]1CN([C@@H](C)CO)C(=O)c2cccc(NC(=O)Nc3ccc(C(F)(F)F)cc3)c2O[C@@H]1CN(C)C(=O)Nc1cccc2ccccc12 | active

Row | Compound | cytotoxicity call
41 | COc1ccc(CN(C)C[C@@H]2Oc3ccc(NC(=O)Nc4ccc(C(F)(F)F)cc4)cc3CC(=O)N([C@@H](C)CO)C[C@@H]2C)cc1 | inactive
42 | O=C1O[C@@H](c2ccccc2)[C@@H](c2ccccc2)N2[C@@H](c3ccc(OCCO)cc3)[C@]3(C(=O)Nc4ccc(C#CC5(O)CCCCCC5)cc43)[C@@H](C(=O)Nc3nc4ccccc4s3)[C@H]12 | inactive
43 | C[C@@H]1CN([C@H](C)CO)C(=O)c2cccc(NC(=O)Nc3ccc(C(F)(F)F)cc3)c2O[C@H]1CN(C)CC1CCCCC1 | active
44 | C[C@@H]1CN([C@@H](C)CO)S(=O)(=O)c2ccc(C#CCC3CCCC3)cc2O[C@@H]1CN(C)C(=O)c1cnccn1 | inactive
45 | C[C@H]1CN([C@@H](C)CO)C(=O)c2cc(NS(=O)(=O)c3ccc(F)cc3)ccc2O[C@H]1CN(C)S(=O)(=O)c1ccccc1 | inactive
46 | C[C@H](CO)N1C[C@H](C)[C@H](CN(C)Cc2ccc(Cl)c(Cl)c2)Oc2ccc(NC(=O)Nc3ccc4c(c3)OCO4)cc2CC1=O | active
47 | COc1ccc(-c2cnc3c(c2)C(=O)N([C@H](C)CO)C[C@H](C)[C@H](CN(C)S(=O)(=O)c2cccs2)O3)cc1 | inactive
48 | C[C@H](CO)N1C[C@H](C)[C@@H](CN(C)Cc2ccc(C(=O)O)cc2)OCCCC[C@H](C)Oc2ccc(NC(=O)Nc3ccccc3)cc2C1=O | inactive
49 | Cc1cc(C(=O)c2cc3cc(Cl)ccc3o2)ccc1Cl | inactive
50 | Cc1ccc(S(=O)(=O)Nc2ccc3c(c2)C(=O)N([C@H](C)CO)C[C@@H](C)[C@H](CN(C)Cc2ccc(C(F)(F)F)cc2)OCCCC[C@@H](C)O3)cc1 | inactive
51 | CN1CCN(C(=O)C[C@H]2C[C@H]3c4cc(NC(=O)c5ccc6c(c5)OCO6)ccc4O[C@H]3[C@@H](CO)O2)CC1 | inactive
52 | C=CCC[C@H](Cc1ccc(F)cc1)C(=O)OC[C@@H](Cc1c[nH]c2ccccc12)NC(=O)[C@@H](CC=C)CC(=O)N(CCO)Cc1ccccc1 | inactive
53 | NC(=O)[C@H]1[C@@H]2C(=O)O[C@@H](c3ccccc3)[C@@H](c3ccccc3)N2[C@@H](c2ccc(O)cc2)[C@]12C(=O)Nc1ccc(C#CC3(O)CCCCCC3)cc12 | inactive
54 | CCC(=O)Nc1ccc2c(c1)C(=O)N(C)C[C@H](OC)[C@@H](C)CN(C(=O)CN1CCOCC1)[C@H](C)CO2 | inactive
55 | Cc1ncc(NC(=O)c2cccc(C(F)(F)F)c2)cc1-c1cnc(OC2CCOCC2)c(N2CCOCC2)c1 | inactive
56 | CN1CCN(C(=O)C[C@H]2C=C[C@@H](NC(=O)Cc3ccccn3)[C@H](CO)O2)CC1 | inactive
57 | C[C@H](CO)N1C[C@H](C)[C@@H](CN(C)Cc2ccncc2)Oc2ccc(NS(=O)(=O)c3ccc(F)cc3)cc2C1=O | inactive
58 | CN(C)C(=O)c1cccc(-c2cccc(-c3nc(C(=O)NC4CCCCC4)cc4c3[C@H](CCO)N([S@@](=O)C(C)(C)C)C4)c2)c1 | inactive
59 | C[C@@H]1CN([C@H](C)CO)C(=O)Cc2cc(NS(C)(=O)=O)ccc2O[C@H]1CN(C)S(=O)(=O)c1cccs1 | inactive
60 | Cc1ccc(S(=O)(=O)N(C)C[C@H]2Oc3c(NS(=O)(=O)c4ccccc4)cccc3C(=O)N([C@H](C)CO)C[C@@H]2C)cc1 | inactive
